Inconclusive results are not listed. Activity calls are given as the source filed them. Calls follow the shape of the dose curve; as a rule, active = well fitted activation curve with a large enough effect in the signal ratio in the repeat runs (not every such curve was filed as active); inconclusive = weak or mixed curves; inactive = flat fitted curve, though single readings scatter; the % refers to the signal ratio.
Experiment: qHTS assay to identify small molecule agonists of the hypoxia (HIF-1) signaling pathway (AID 1224846)
Settings: HRE-bla ME-180 cells, beta-lactamase ratio, 17 h; series mostly up to 76.8 µM; activation: at the top concentration
Outline: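 Steps: seed ME-180 HRE-bla cells (2,000/well, 0.5% dialyzed FBS); incubate 5 hrs at 37C; pin-transfer compounds or DMSO; incubate 17 hrs; add LiveBLAzer B/G substrate CCF4-AM; measure reporter activation by FRET.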
% is scaled to controls: 0 for no effect and ±100 for the full control effect.

With OCC1CC=CCC1 (stereo unspecified) as the molecule, how does the “activation” value read?
Its value is 0.355% (inactive).

For NC(=O)Cn1c(=O)cc(CCN2CCN(c3nccc4sccc34)CC2)c2ccc(F)cc21, which “activation” value is on record?
The value was -0.616% (inactive).

Which “activation” value does the source give for CC(CCO)CCc1ccccc1 (stereo unspecified) here?
Its value is 0.121% (inactive).

Which “activation” value does the source give for Cc1nccn1-c1ccc(Sc2cccc(C3(C(N)=O)CCOCC3)c2)cc1 here?
The value was 1.14% (inactive).

Which “activation” value does the source give for O=C(N[C@@H](c1ccccc1)[C@@H]1CCCCN1)c1cccc(C(F)(F)F)c1Cl here?
Its value is 2.04% (inactive).

Which “activation” value does the source give for CCOC(=O)N1CCC(n2c(=O)[nH]c3cc(Cl)ccc32)CC1 here?
Its value is 1.18% [at 35.5 µM] (inactive).

With CCOC(=O)[C@@H](C)Oc1ccc(Oc2nc3ccc(Cl)cc3o2)cc1 as the molecule, how does the “activation” value read?
The value was 3.8% (inactive).

For C=CC(C)(C)CC(=O)OC, which “activation” value is on record?
The value was 2.09% (inactive).

With Brc1cc(-c2ccc(Br)c(Br)c2Br)cc(Br)c1Br as the molecule, how does the “activation” value read?
Its value is 2.24% [at 35.5 µM] (inactive).

For CCC(Cc1ccccc1)(C(=O)c1ccc(N2CCOCC2)cc1)N(C)C (stereo unspecified), which “activation” value is on record?
The value was 2.01% (inactive).

Which “activation” value does the source give for CCCCC1C(=O)N(c2ccccc2)N(c2ccc(O)cc2)C1=O (stereo unspecified) here?
Its value is 0.744% [at 35.5 µM] (inactive).

Which “activation” value does the source give for Nc1ccc(Cl)cc1[N+](=O)[O-] here?
The value was -1.18% (inactive).

Which “activation” value does the source give for CN1CCN(CCCN2c3ccccc3Sc3ccc(S(=O)(=O)N(C)C)cc32)CC1 here?
Its value is 1.52% [at 35.5 µM] (inactive).

For CC(C)c1nnc2ccc(-c3ocnc3-c3cc(F)ccc3F)cn12, which “activation” value is on record?
The value was 2.82% (inactive).

For Cc1cc(O)c(C(C)C)cc1Cl, which outcome is on record?
Its outcome is “inactive”.

Which “activation” value does the source give for NC(=O)N(O)[C@@H]1COc2cc(OCc3ccccc3)ccc21 here?
The value was 7% (inactive).

With CC(=O)[C@H]1CC[C@H]2[C@@H]3C=CC4=CC(=O)CC[C@@]4(C)[C@@H]3CC[C@]12C as the molecule, how does the “activation” value read?
The value was 0.676% [at 35.5 µM] (inactive).

With O=C(O)c1c(O)c(-c2ccccc2)nc2ccccc12 as the molecule, how does the “activation” value read?
Its value is 1.9% [at 35.5 µM] (inactive).

Which “activation” value does the source give for O=C(CCCCCCC(=O)Nc1ccccc1)NO here?
Its value is 1.1% [at 35.5 µM] (inactive).

With Cc1ccnc2ccccc12 as the molecule, how does the “activation” value read?
The value was -1.36% (inactive).

Which “activation” value does the source give for Cc1cc(S(=O)(=O)O)ccc1N=Nc1c(O)ccc2ccccc12 here?
The value was -0.142% (inactive).

Source: PubChem BioAssay (Tox21)
